The test system of experiment [1] is XIP peptide (Xip251-270) binding. In words: small-molecule binders of XIP peptide, primary screen, biochemical, small-molecule microarray, fluorescence 635/667 nm, 0.1 µg/mL protein (AID 1182). To be noted: fluorescent protein binding, 635 nm, higher = more signal, called active from +8 up or from −8 down.
Experiment [2] concerns XIP peptide (Xip251-270). Kind of experiment: small-molecule binders of XIP peptide, primary screen, biochemical, small-molecule microarray, fluorescence 635/667 nm, 0.5 µg/mL protein (AID 1183). Conditions: small-molecule microarray binding, fluorescence 635 nm; higher = more signal.
Experiment [3] is described as follows: Plasmodium falciparum growth inhibition, primary screen, strain 3D7, DAPI fluorescence, 100 nL (AID 1184).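 Also: parasites grown inside human red blood cells in medium with human serum.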 Conditions: P. falciparum 3D7 growth, 3 d, higher = more signal.
The target of experiment [4] is Homeobox protein Hox-A13 (Mus musculus) (UniProt Q62424). Kind of experiment: inhibitors of HoxA13-DNA binding, primary screen, biochemical, fluorescence polarization, labeled oligonucleotide (AID 1185). Conditions: 15 min, higher = more signal, called active from +8 up or from −8 down. Background: Fluorescence polarisation rises when a labelled molecule tumbles more slowly, as on binding a larger partner.
Chain of Homeobox protein Hox-A13 (Mus musculus) (Q62424 whole entry, looked up): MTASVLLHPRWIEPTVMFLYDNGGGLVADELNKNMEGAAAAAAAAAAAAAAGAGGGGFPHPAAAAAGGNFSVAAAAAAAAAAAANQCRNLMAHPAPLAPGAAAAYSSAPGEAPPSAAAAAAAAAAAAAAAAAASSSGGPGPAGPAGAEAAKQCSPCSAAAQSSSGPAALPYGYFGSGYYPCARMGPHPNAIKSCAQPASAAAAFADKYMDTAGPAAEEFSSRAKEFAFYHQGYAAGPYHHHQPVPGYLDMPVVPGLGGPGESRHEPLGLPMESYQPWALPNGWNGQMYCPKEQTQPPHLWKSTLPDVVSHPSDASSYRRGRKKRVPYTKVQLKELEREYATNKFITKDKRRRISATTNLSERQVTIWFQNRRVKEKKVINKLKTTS

The nature of experiment [5]: inhibitors of hydroxyurea-induced Chk1 phosphorylation, primary screen, imaging, HeLa, phospho-Chk1 antibody, percent positive cells (AID 1186). To be noted: hydroxyurea-induced phospho-Chk1 immunofluorescence imaging, higher = more signal.
The nature of experiment [6]: inhibitors of hydroxyurea-induced Chk1 phosphorylation, primary screen, imaging, HeLa, phospho-Chk1 nuclear intensity (AID 1187). Conditions: hydroxyurea-induced phospho-Chk1 immunofluorescence imaging, higher = more signal.

Each structure is given as a SMILES string. Activity calls are given as the source filed them. Unless noted, no rule for the calls is given here.

In the case of `CN(C)CCCNC(=O)[C@@H]1c2ccccc2C(=O)N(Cc2ccccc2)[C@H]1c1ccc(CO)cc1`, the composite z-score in experiment [1] is 0.0257 (inactive); in experiment [2], -0.32. The z-score in experiment [3] was 0.0535; in experiment [4], 0.86 (inactive); in experiment [5], 0.242 (inactive); in experiment [6] it was 0.372 (inactive).

Take `COC(=O)[C@@H]1N=C(c2ccc(OCCCO)cc2)O[C@@H]1c1ccccc1N=[N+]=[N-]`: the values for the composite z-score in experiment [1] and in experiment [2] were 0.82 (inactive) and 0.806, respectively. Moreover, the z-score in experiment [3] was -1.43; in experiment [4], -3.65 (inactive); in experiment [5], -0.292 (inactive); in experiment [6], -0.269 (inactive).

Take `Cc1ccc(C2CC=C(C(=O)O)CN2S(=O)(=O)c2ccc(C)cc2)cc1` (configuration not stated): the composite z-score is 0.911 (inactive) in experiment [1] and 0.912 in experiment [2]. Further, the z-score is -1.2 in experiment [3], -4.53 (inactive) in experiment [4], -0.185 (inactive) in experiment [5] and -0.999 (inactive) in experiment [6].

On to `C=C(/C(=C/C[C@H](OC(=O)c1ccncc1)c1ccc(OCCO)cc1)c1cnc2ccccc2c1)C(C)C`, for which the composite z-score in experiment [1] was 0.782 (inactive); in experiment [2], 0.528. In addition, the z-score in experiment [3] was -2.84; in experiment [4] it was -3.29 (inactive); in experiment [5], 0.118 (inactive); in experiment [6], -0.0461 (inactive).

With `COCCOC(=O)N1C(=O)[C@@]2(c3cc(C#CC4(O)CCCCCC4)ccc31)[C@H](C(=O)N1CCN(c3ncccn3)CC1)[C@H]1C(=O)O[C@H](c3ccccc3)[C@H](c3ccccc3)N1[C@@H]2c1ccc(OCCO)cc1`, the composite z-score in experiment [1] was -0.128 (inactive); in experiment [2] it was 0.835. Also, the z-score was -2.34 in experiment [3], 0.821 (inactive) in experiment [4], 0.124 (inactive) in experiment [5] and 0.204 (inactive) in experiment [6].

`C=CCC(OC(C)=O)[C@@H]1[C@@H](N(Cc2cc3ccccc3o2)C(=O)Cc2ccc(F)cc2)c2cc(OCCCO)ccc2N1C(=O)Cc1ccc(OC)cc1` (some centres not stated): the composite z-score was -0.386 (inactive) in experiment [1] and -0.0246 in experiment [2]. Further, the z-score is 0.163 in experiment [3], -2.68 (inactive) in experiment [4], 0.784 (inactive) in experiment [5] and 0.0687 (inactive) in experiment [6].

For `C=C(/C(=C/C[C@H](OC(C)=O)c1ccc(OCCO)cc1)c1cnc2ccccc2c1)C(C)C`, the composite z-score was -0.18 (inactive) in experiment [1] and 0.605 in experiment [2]. The z-score was -2.99 in experiment [3], -4.31 (inactive) in experiment [4], -0.319 (inactive) in experiment [5] and -0.38 (inactive) in experiment [6].

Turning to `COCCCNC(=O)[C@]1(Cc2ccccc2)N=C(c2ccc(OCCCO)cc2)O[C@@H]1c1ccccc1`, the composite z-score is 2.03 (inactive) in experiment [1] and 0.825 in experiment [2]. Also, the z-score in experiment [3] is -2.17; in experiment [4], -4.76 (inactive); in experiment [5] it was -0.117 (inactive); in experiment [6], -0.0405 (inactive).

With `O=C1O[C@@H](c2ccccc2)[C@@H](c2ccccc2)N2[C@@H](c3ccc(OCCO)cc3)[C@]3(C(=O)Nc4ccc(C#CCCO)cc43)[C@@H](C(=O)N3CCCCCCC3)[C@H]12`, the composite z-score in experiment [1] is 2.93 (inactive); in experiment [2], 0.883. In addition, the z-score in experiment [3] is -2.22; in experiment [4] it was -12.2 (active); in experiment [5], -0.148 (inactive); in experiment [6] it was 0.224 (inactive).

As to `CC(C)c1ccc(NN2C(C(O)c3ccc4c(c3)OCO4)C=CC3C(=O)N(c4ccccc4)C(=O)C32)cc1` (configuration not stated), the values for the composite z-score in experiment [1] and in experiment [2] were 0.803 (inactive) and 0.665, respectively. The z-score in experiment [3] was -0.121; in experiment [4] it was -1.45 (inactive); in experiment [5], -0.575 (inactive); in experiment [6], -0.575 (inactive).

Regarding `C[N+](C)(C)CCCCCCNC(=O)[C@@H]1C[C@@H]2C(=O)N3CCC[C@H]3C(=O)N2[C@@H]1c1cccc(OCCO)c1`, the composite z-score is -0.113 (inactive) in experiment [1] and 0.697 in experiment [2]. In addition, the z-score was -0.204 in experiment [3], -4.95 (inactive) in experiment [4], -0.173 (inactive) in experiment [5] and -0.0252 (inactive) in experiment [6].

For the molecule `Cc1ccc(S[C@]2(C(=O)NCC(F)(F)F)CC(=O)N(Cc3ccccc3Cl)[C@@H]2c2ccc(CO)cc2I)cc1`, the composite z-score in experiment [1] is 0.292 (inactive); in experiment [2], 0.426. In addition, the z-score was 0.115 in experiment [3], -2.61 (inactive) in experiment [4], 0.395 (inactive) in experiment [5] and 0.92 (inactive) in experiment [6].

On to `O=C(CS)NCCCCCNC(=O)[C@H]1C[C@H]2C(=O)N3CCC[C@H]3C(=O)N2[C@H]1c1cccc(OCCO)c1`, for which the composite z-score in experiment [1] is 0.81 (inactive); in experiment [2], 0.887. Moreover, the z-score in experiment [3] was -0.718; in experiment [4], -3.04 (inactive); in experiment [5] it was -0.58 (inactive); in experiment [6], -0.281 (inactive).

As to `COc1ccc([Si](C)(C)[C@H]2[C@H](CC(=O)N3CCC[C@H]3CO)O[C@@]3(C(=O)N(Cc4cccc(N5C(=O)COc6ccccc65)c4)c4ccccc43)[C@@H]2C)cc1`, the composite z-score in experiment [1] is 0.422 (inactive); in experiment [2] it was 0.74. For the same molecule, the z-score in experiment [3] is -1.56; in experiment [4], -3.12 (inactive); in experiment [5], 0.0942 (inactive); in experiment [6], 0.728 (inactive).

`C=C(COC)/C(=C/C[C@H](OC(=O)c1ccncc1)c1ccc(CO)o1)c1cc(C(=O)OC)ccc1OC`: the figures for the composite z-score in experiment [1] and in experiment [2] were -0.222 (inactive) and 0.483, respectively. Besides, the z-score in experiment [3] is 0.215; in experiment [4], -5.06 (inactive); in experiment [5], -0.35 (inactive); in experiment [6] it was -0.437 (inactive).

Take `O=C1C[C@]2(c3ccc([N+](=O)[O-])cc3)C(=O)N(CCN3CCOCC3)c3cc(CO)ccc3[C@H]2N1CC12CC3CC(CC(C3)C1)C2`: the composite z-score in experiment [1] is 0.288 (inactive); in experiment [2] it was -0.307. For the same molecule, the z-score is -0.226 in experiment [3], -2.32 (inactive) in experiment [4], 0.416 (inactive) in experiment [5] and 0.394 (inactive) in experiment [6].

Regarding `C=CCOC(=O)[C@H]1[C@@H]2C(=O)O[C@@H](c3ccccc3)[C@@H](c3ccccc3)N2[C@@H](c2ccc(OCCOC(=O)[C@H]3C[C@H]4C(=O)N5CCC[C@H]5C(=O)N4[C@H]3c3cccc(OCCO)c3)cc2)[C@]12C(=O)Nc1ccc(I)cc12`, the composite z-score was 2.54 (inactive) in experiment [1] and 0.829 in experiment [2]. Besides, the z-score is -0.139 in experiment [3], -1.27 (inactive) in experiment [4], -0.576 (inactive) in experiment [5] and -0.305 (inactive) in experiment [6].
